High-throughput results (PubChem)
Dicer inh = human Dicer pre-microRNA cleavage inhibition; z-score at 25 µM; actives 6% (n = 47,000); Q9UPY3; cat-ELCCA pre-miR-21 Dicer processing, chemiluminescence; active compounds read high; in the data active = z-score above about 3, passing the limit was not always enough;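 note: higher signal means more uncleaved substrate so more Dicer inhibition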
Of the large screens only hits and unclear results are named; the others gave an inactive call. Shown is part of a subset that was picked to be rich in hits.

COc1ccccc1N1CCN(Cc2cc(Cl)c(O)c3ncccc23)CC1	none
Cc1onc(-c2ccccc2)c1C(=O)N1CCNCC1	none
O=C1/C(=C/c2ccco2)COC/C1=C\c1ccco1	none
Cc1oc2ccc(NS(=O)(=O)c3ccc(Cl)cc3)cc2c1C(=O)O	none
Cc1ccc(CN2C(=O)c3oc4ccc(Cl)cc4c(=O)c3C2c2ccc(O)cc2)cc1 (stereo unspecified)	none
Cc1cccc(C)c1NC(=O)c1snnc1C	none
CC(=O)c1nnn(-c2c(Cl)cc(Cl)cc2Cl)c1C	none
CC(C)(C)c1ccc(C(=O)Oc2ccc3occ([N+](=O)[O-])c3c2)cc1	none
CC1=C(C(=O)OCC2CCCO2)C(c2ccc(OCc3ccccc3)cc2)C2=C(CCCC2=O)N1 (stereo unspecified)	none
CC(=O)C1=C(O)c2cc(Cl)c(Cl)cc2C1=O	none
COc1ccccc1C1N(c2ccccc2)OC(=O)N1c1ccccc1 (stereo unspecified)	none
Cc1ccc(C2Nc3ccccc3NC3=C2C(=O)CC(c2ccccc2)C3)cc1 (stereo unspecified)	none
O=C(O)c1ccc2c(c1)[C@@H]1C=CC[C@@H]1[C@H](c1ccccc1Br)N2	Dicer inh 3.1
NC(=O)CN1C(C(=O)c2ccccc2)=C(N2CCOCC2)c2ccccc2S1(=O)=O	none
CCCC1CC(C)(c2csc(Cc3ccc(OCC)cc3)n2)OC1=O (stereo unspecified)	Dicer inh 4.9
CCCS(=O)(=O)c1c(S(=O)(=O)CCC)c2ccccn2c1C(=O)c1ccc(F)cc1	Dicer inh 5
CN(C)/C=C/C=C/C=C/C(=O)c1ccc(Br)cc1	Dicer inh 4.5
Nc1ccc(-c2nc3ccccc3o2)cc1Cl	none
CS/C(=C\C(=O)c1ccccc1)Nc1ccccc1Cl	none
O=C(Nc1ccc(S(=O)(=O)Nc2ncccn2)cc1)N1c2ccccc2Sc2ccccc21	none
CCOC(=O)/C(C#N)=C/NCCc1ccc(Cl)cc1	none
Cc1nc2ccc(N3NOC=C3O)cc2s1	none
CC(=O)Nc1ccc(NCN2C(=O)c3ccccc3C2=O)cc1	none
C=CCOC(=O)Oc1ccc2c(=O)c(Oc3ccc(CC)cc3)coc2c1	none
CC(=O)c1c(O)c2ccccc2n(C)c1=O	none
O=S(=O)(c1ccc2ccccc2c1)N1CC=C(c2ccccc2)CC1	none
O=S(=O)(Nc1ccccn1)c1ccc(C(F)(F)F)cc1Cl	none
O=C(CSc1nnc2ccccn12)c1ccc2c(c1)OCO2	none
O=C(c1ccncc1)N(c1ccc2oc(=O)sc2c1)S(=O)(=O)c1cccs1	Dicer inh 5.5
O=C1NC(=O)C(Nc2cccc(Cl)c2)S1 (stereo unspecified)	none
Cc1cc(C)c2c(c1)-c1cc(C)nn1C(c1sccc1C)N2 (stereo unspecified)	none
CNC(=S)N(Cc1ccc(Cl)cc1)Cc1cccnc1	none
COC(=O)c1ccc2c(c1)N(C)S(=O)(=O)c1cnc(SCC(=O)Nc3ccccc3)nc1-2	Dicer inh 5
Cn1c(SCc2nc(-c3ccccc3)no2)nnc1-c1cccs1	Dicer inh 3.08
CCOC(=O)NC(=S)c1ccc(OC)cc1	none
COc1ccccc1Nc1nc(-c2c(C)nc3ccccn23)cs1	none
O=C1CCC(=O)N1c1nccs1	Dicer inh 3.23
COC(=O)C1=C(C)NC2=C(C(=O)CCC2)C1c1ccc(C(F)(F)F)cc1Cl (stereo unspecified)	none
O=c1c(-c2cccc3ccccc23)c(C(F)(F)F)oc2cc(O)ccc12	none
O=C(c1c(F)cccc1Cl)n1c2ccc(F)cc2c2nc3ccccc3nc21	none
S=c1[nH]nc(CSCc2cccc3ccccc23)n1C1CCCCC1	Dicer inh 3.6
CC1=NN(c2ccc(Cl)cc2)C(=O)C1CCOC(=O)c1nn(-c2ccccc2)nc1C (stereo unspecified)	none
CC1CN(c2ccc(Br)cc2)c2nc3c(c(=O)n(CCCO)c(=O)n3C)n2C1 (stereo unspecified)	none
COc1ccc(C2CC(=O)C3=C(C2)Nc2ccccc2NC3c2ccc(OC)cc2OC)cc1 (stereo unspecified)	Dicer inh 3
Cc1cccc(-c2noc(-c3ccc(C)cc3Cl)n2)c1	none
c1ccc2oc(NC3=NCN(Cc4ccc5c(c4)OCO5)CN3)nc2c1	none
Cn1c(NCc2ccccc2)nc2c1c(=O)n(Cc1ccc(F)cc1)c(=O)n2C	none
CCOC(=O)c1sc(SCC)c2c1CC(C)(C)CC2=O	none
CC1=C(C(=O)OCC2CCCO2)C(c2cccc(Cl)c2)C2=C(CC(C)(C)CC2=O)N1 (stereo unspecified)	none
O=S(=O)(Nc1ncccn1)c1ccc(F)cc1	none
S=c1[nH]nc(-c2ccccc2Cl)n1C1CCCCC1	none
Nc1ncn(C(=O)c2ccccc2)n1	Dicer inh 4.5
NC(=S)N/N=C/c1cn(-c2ccccc2)nc1-c1ccc(Cl)cc1	none
CC1CC(NC(=S)NCc2csc3ccccc23)CC(C)(C)C1 (stereo unspecified)	none
Clc1ccc(-n2nnnc2/C=C/N2CCN(c3cccc(Cl)c3)CC2)cc1	none
COc1cc(C(F)(F)F)cc(C(F)(F)F)c1C(=O)NCc1cccs1	none
CC(C)n1c(CN2CCN(c3ccccc3)CC2)nc2c1c(=O)n(C)c(=O)n2C	none
Cc1ccc2c(c1)c(C)c(C)n2CC(O)CN1CCOCC1 (stereo unspecified)	Dicer inh 4.57
O=C(NCc1cccnc1)c1nn2c(c1Br)NC(c1ccccc1)CC2C(F)(F)F (stereo unspecified)	none
CC1CN(CCO)Cc2ccc(Cl)cc21 (stereo unspecified)	Dicer inh 3.25
CCCOc1ccc(C2c3c(oc4ccccc4c3=O)C(=O)N2c2ccccn2)cc1OCC (stereo unspecified)	Dicer inh 4.4
CCOC(=O)c1cc(C)nc(N2CCCCC2)c1C#N	none
COC(=O)c1ccc(C2c3c(oc4cc(C)c(C)cc4c3=O)C(=O)N2CCCN2CCOCC2)cc1 (stereo unspecified)	none
OCCCc1nc2ccccc2n1CCCCOc1ccc(Cl)cc1	Dicer inh 6.1
Nc1cc(NC(=O)c2ccccc2O)ccc1Cl	Dicer inh 5.62
C=CCNC(=S)NNC(=O)c1sc2nnc(-c3ccccc3)c(-c3ccccc3)c2c1N	none
CC1Cc2cc(/C(O)=C3/C(=O)C(=O)N(CC4CCCO4)C34C(=O)N(C)c3ccccc34)ccc2O1 (stereo unspecified)	none
CCCCN1C(=O)C2(/C(=C(/O)c3ccc(F)cc3)C(=O)C(=O)N2CCCN(C)C)c2ccccc21 (stereo unspecified)	none
CO[C@H]1C[C@@H]2CC[C@@H](C)[C@@](O)(O2)C(=O)C(=O)N2CCCC[C@@H]2C(=O)OC([C@H](C)C[C@@H]2CC[C@@H](OC(=O)C(C)(CO)CO)[C@H](OC)C2)CC(=O)[C@H](C)/C=C(\C)[C@@H](O)[C@@H](OC)C(=O)[C@H](C)C[C@H](C)/C=C/C=C/C=C/1C (stereo partly specified)	none
CCCS(=O)(=O)N1CCN(Cc2cc(Br)ccc2O)CC1	none
Cc1ccc(S(=O)(=O)n2nc(C)c(Sc3nccn3C)c2C)cc1	none
CC1=C(C(=O)Nc2cccc(C)n2)C(c2cccnc2)C2=C(CC(C)(C)CC2=O)N1 (stereo unspecified)	none
O=C(NCc1ccco1)c1cc2n(n1)C(C(F)(F)F)CC(c1ccc3c(c1)OCO3)N2 (stereo unspecified)	Dicer inh 3.79
Cc1nc(SCC(=O)Nc2cccc3nsnc23)oc1C	none
O=[N+]([O-])c1ccc(Oc2ccc(Cl)cc2Cl)cc1C(F)(F)F	none
CCCCCCCc1c(O)c2cccc3c4c(n(c1=O)c23)CCCC4	none
